# Hits are enriched below; roughly 19% of the tested compounds scored in any of these assays.
# ELG1 repair inh = blocks ELG1-dependent DNA repair in HEK293T cells | HEK293T ELG1-luciferase reporter, luminescence, 16 h; DNA damage induced by 5-fluorouridine | Potency, µM (highest dose often 46.1 µM), hits mostly inhibitors | 330,000 compounds, 2.3% hits; further: nearly all actives have a fitted effect of over 55% in size
#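 In this reporter screen, reduction of luminescence relative to DMSO vehicle indicated activity. Compounds and 5-fluorouridine were added together to 2,000 cells per well, incubated for 16 hr at 37 °C, then developed with ONE-Glo.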
# TDP1 cell noCPT = qHTS for Inhibitors of human tyrosyl-DNA phosphodiesterase 1 (TDP1): qHTS in cells in absence of CPT; DT40 Tdp1-/- hTDP1 cells, no CPT, ATP luminescence, 48 h; Potency, µM (highest dose often 46.2 µM), hits mostly inhibitors; 420,000 compounds, 15% hits; AID 686978, 2013; further: nearly all actives have a fitted effect of over 55% in size
#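 Chicken DT40 Tdp1-/- cells stably complemented with human TDP1 were seeded at 400 cells/well with DMSO in place of 20 nM camptothecin. After compound pinning, cells grew at least 48 hr at 37 °C; viability read by CellTiter-Glo luminescence.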
# IL1B secr inh = blocks inflammasome-driven IL-1 beta release; THP-1 LPS/ATP IL-1B secretion, AlphaLISA, 16 h; hits give low values; activity change, % at 57.5 µM; 360,000 compounds, 4.7% hits; AID 743279; in the data active means activity change below about -50%; inconclusive means mostly about -30% to -49%
#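 THP-1 cells pretreated 1 hr with compounds (up to 57.5 uM final), then stimulated with LPS (250 ng/mL final) plus ATP (1.25 mM final); secreted IL-1B measured by AlphaLISA after 16 hr, decreased signal indicating inhibition.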
# HT1080 IDH1KD tx = HT-1080 IDH1 knockdown cell toxicity (counter line); Potency, µM (highest dose often 46.1 µM), actives largely listed as cytotoxic; 360,000 compounds, 2% hits; HT-1080 IDH1 knockdown viability, ATP luminescence, 48 h
#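 After a 2 h attachment period, IDH1KD HT-1080 cells took pin-transferred compound for 48 h at 37 °C; ATP-based luminescence after 10 min room-temperature reagent incubation reported viability.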
# TDP1 cell CPT = DT40-hTDP1 cell growth loss with CPT; 420,000 compounds, 12% hits; chicken DT40 Tdp1-/-;hTDP1 cells + 20 nM CPT, ATP luminescence, 48 h; Potency, µM (series often up to 46.2 µM), most hits filed as inhibitors; further: nearly all actives have a fitted effect of over 55% in size
#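 Chicken DT40 Tdp1-/- cells complemented with human TDP1, 400 cells/well, exposed to compounds plus 20 nM camptothecin for at least 48 h at 37 C; viability read as ATP content by CellTiter-Glo luminescence.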
# HT1080NT lethal = kills 2HG-producing HT-1080-NT fibrosarcoma cells. AID 686970. Potency, µM (doses to about 46.1 µM), hits mostly cytotoxic. 360,000 compounds, 1.6% hits. HT-1080-NT fibrosarcoma viability, CellTiter-Glo ATP luminescence, 48 h;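 further: NT is the 2HG producing partner of a matched IDH1 knockdown line; nearly all actives have a fitted effect of over 55% in size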
#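 Read-out is CellTiter-Glo luminescence after 10 minutes at room temperature, following 48 hours' compound treatment of HT-1080-NT cells (750 cells/well, RPMI, 5% FBS, 37 degrees C).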
# A number is an active result; . = inactive; ? = inconclusive; / = no result given; ! = repeats disagree; [ ] = remark or other dose. Unless noted, the call rests on the fitted dose curve; in most records, active means well fitted curve in the direction sought with a large enough effect; inconclusive means small, poorly fitted or top-dose-only effect, or another doubt; inactive means no such curve, though single readings can be large; an effect the other way counts as inactive or inconclusive.
SMILES,ELG1 repair inh,TDP1 cell noCPT,IL1B secr inh,HT1080 IDH1KD tx,TDP1 cell CPT,HT1080NT lethal
CCn1c(C)[n+](CC(O)COCC2CC=CCC2)c2ccccc21 (configuration not stated),?,23µM,.,.,21µM,.
Cc1ccc(N2C(=O)NC(=O)/C(=C/c3ccc(-c4ccc(C(=O)O)c(Cl)c4)o3)C2=O)cc1,.,.,.,.,.,.
Cc1cccnc1-n1c(C)nc2ccccc2c1=O,/,.,.,.,.,.
O=P(Oc1ccc(Cl)cc1)(N1CC1)N1CC1,/,?,.,.,6.51µM,.
CN1CCN(C(=O)COc2ccc(S(=O)(=O)Nc3ccc(F)cc3)cc2)CC1,.,.,.,.,.,.
O=C(/C=C/c1c[nH]c2ccccc12)c1c(O)n(CCc2ccccc2)c(=O)[nH]c1=O,?,.,/,.,.,.
Cc1nc2ccccc2c(=O)n1-c1c(Cl)cccc1Cl,/,18µM,.,.,23µM,.
COC1=C[C@@H]2C3=C([C@@H]2C1=O)[C@@H](NC(C)=O)CCc1cc(OC)c(OC)c(OC)c13,.,.,.,.,.,.
Cc1ccc(C)c(S(=O)(=O)c2nnn3c2nc(N2CCN(C)CC2)c2sccc23)c1,/,?,/,/,16µM,/
CCCCn1c(=O)c(C(=O)Nc2ccccc2)c(O)c2ccccc21,.,4.11µM,.,.,3.66µM,.
COC(=O)C1C2c3ccccc3C(c3ccccc32)C1C(=O)OC (configuration not stated),.,?,.,.,.,.
CC(=O)OC1CCC2(C)C(CCC3C4CC(N5CC5)C(C(C)=O)C4(C)CC(=O)C32)C1 (configuration not stated),/,15µM,.,.,12µM,.
CC[C@H](C)[C@@H]1NC(=O)CNC(=O)c2csc(n2)[C@H](C(C)(C)O)OC(=O)C(C)(C)[C@H](CCCC(C)(Cl)Cl)OC(=O)c2csc1n2,/,0.18µM,.,0.073µM,0.052µM,2.1µM
CCOC(=O)c1c(-n2c(C)cc(/C=C3\C(=O)NC(=O)N(C)C3=O)c2C)sc2c1CCCC2,.,?,-73,.,?,.
CC(C#N)CCC#N (configuration not stated),.,.,.,.,.,.
CCCCCC1(C(C)C)C(=O)NC(=S)NC1=O,/,.,.,.,.,.
CCCCCN1C(=O)c2ccccc2[C@@]2(C(=O)OCC)Cc3cc(Cl)ccc3[C@@H]12,/,?,-50,?,?,?
NC(=O)c1cn(C2CCCCC2)c2ccccc2c1=O,.,.,.,.,?,.
O=C1CC(c2ccc(F)cc2)c2c(c3ccccc3oc2=O)O1 (configuration not stated),/,.,/,/,.,/
O=C(CCCN1CCC2(CC1)C(=O)N(Cc1cccc(F)c1)CN2c1ccccc1)c1ccc(F)cc1,/,14.6µM,/,/,29.9µM,/
O=C1CC(c2ccccc2Br)c2c(c3ccccc3oc2=O)O1 (configuration not stated),/,.,/,/,.,/
CCCN(CCC)C(=O)Cc1c(-c2ccc(Cl)cc2)nc2ccc(Cl)cn12,/,?,/,/,.,/
CN(C)c1ccc(/C=C2/C(=O)NC(=O)N(CCc3ccc(F)cc3)C2=O)cc1,?,?,.,.,?,.
CCCCCCn1c(O)c(C=Nc2ccccc2N2CCOCC2)c(=O)[nH]c1=S,.,15µM,.,.,?,.
COC(=O)C1=C(c2ccccc2)C[C@@H]2CC[C@H]1N2C(=O)NCCS(C)=O (some centres not stated),/,.,.,.,.,.
SMILES,ELG1 repair inh,TDP1 cell noCPT,IL1B secr inh,HT1080 IDH1KD tx,TDP1 cell CPT,HT1080NT lethal
Cn1c(=O)c2c(ncn2CC(=O)Nc2nc(-c3ccccc3Cl)cs2)n(C)c1=O,.,.,.,.,?,.
COC(=O)C1=C(c2ccccc2)C[C@@H]2CC[C@H]1N2C,.,.,.,.,.,.
CC1(C)CC2CCC(O)C2C(CCO)N1 (configuration not stated),/,.,.,.,.,.
Cc1cccc(C)c1-n1nnnc1C(c1cccs1)N1CCC(n2c(=O)[nH]c3ccccc32)CC1 (configuration not stated),/,21µM,.,?,?,.
NNC(=O)CP(=O)(c1ccccc1)c1ccccc1,.,11.9µM!,.,.,?,.
O=C(Cn1c(=O)n(Cc2ccccc2)c(=O)c2sc3ccccc3c21)NCc1ccccc1Cl,/,?,/,/,.,/
COc1ccc(NC(=O)N2C[C@@H]3C[C@@H](C2)c2cccc(=O)n2C3)cc1,.,.,.,.,.,.
O=C1NC(=O)N(c2ccc(Cl)cc2)C(=O)/C1=C\c1ccc(Sc2nc3ccccc3[nH]2)o1,.,?,.,.,16.4µM,.
CCOC(=O)[C@]12Cc3ccccc3[C@H]1N(C(C)C)C(=O)c1ccccc12,/,23.1µM,-115.7,20.6µM,?,?
O=c1c2ccccc2nc(/C=C/c2ccccc2F)n1-c1ccccc1O,?,.,-87,.,.,.
C/C(=C\c1csc(C)n1)[C@@H]1C[C@@H]2O[C@]2(C)CCC[C@H](C)[C@H](O)[C@@H](C)C(=O)C(C)(C)[C@@H](O)CC(=O)O1,/,0.0013µM,/,/,0.0012µM,/
COc1cc2c(c(OC)c1OC)-c1ccc(OC)c(=O)cc1C(NC(C)=O)CC2 (configuration not stated),?,0.0092µM,.,?,0.018µM,0.015µM
CCN(Cc1ccc(Cl)nc1)/C(=C/[N+](=O)[O-])NC,/,.,/,/,.,/
Cc1ccc(NC(=O)CSc2nc(-c3ccco3)cc(C(F)(F)F)n2)c(C)c1,/,1.84µM,/,/,1.46µM,/
C=CCN1C(=O)NC(=O)/C(=C/C=C/c2ccccc2)C1=O,?,23.1µM,?,20.6µM,16.4µM,?
CCN(CC)c1ccc(/C=N/c2sc3c(c2C#N)C2CCN3CC2)c(O)c1,?,23µM,.,?,18µM,?
Cc1ccc2n1Cc1cnnn1-c1ccccc1-2,/,?,.,.,?,.
COC(=O)C1=C(c2ccc(OC(F)(F)F)cc2)C[C@@H]2CC[C@H]1N2C(=O)N1CCCCC1,.,2.06µM,.,.,2.59µM,?

# Screening data deposited in PubChem by National Center for Advancing Translational Sciences (NCATS).
